Records with an inconclusive call do not appear. Activity calls are given as the source filed them. Unless noted, calls follow the shape of the dose curve; as a rule, active = well fitted curve in the direction sought with a large enough effect; inconclusive = small, poorly fitted or top-dose-only effect, or another doubt; inactive = no such curve, though single readings can be large; an effect the other way counts as inactive or inconclusive.
Legend:
[1] = Natriuretic polypeptide receptor (hNpr1) antagonism - Pilot counterscreen GloSensor control cell line (AID 1347045; calls by dose curve; also: series mostly up to about 38 µM; % is scaled to controls: 0 for no effect and ±100 for the full control effect)
How it was run: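 This counterscreen uses HEK293 cells expressing the GIP/pGS-40F cGMP biosensor. Compound-treated cells are challenged with 50 uM sodium nitroprusside, and the luciferase signal is compared before and after stimulation.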

[2] = biological target: Atrial natriuretic peptide receptor 1 (Homo sapiens) (UniProt P16066); assay: Natriuretic polypeptide receptor (hNpr1) antagonism - Pilot screen (AID 1347049; calls by dose curve;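 also: agonist-evoked cGMP luminescence read 20 min after hNppA addition; series mostly up to about 58 µM; % is scaled to controls: 0 for no effect and ±100 for the full control effect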)
Sequence of Atrial natriuretic peptide receptor 1 (Homo sapiens) (P16066 whole entry, looked up): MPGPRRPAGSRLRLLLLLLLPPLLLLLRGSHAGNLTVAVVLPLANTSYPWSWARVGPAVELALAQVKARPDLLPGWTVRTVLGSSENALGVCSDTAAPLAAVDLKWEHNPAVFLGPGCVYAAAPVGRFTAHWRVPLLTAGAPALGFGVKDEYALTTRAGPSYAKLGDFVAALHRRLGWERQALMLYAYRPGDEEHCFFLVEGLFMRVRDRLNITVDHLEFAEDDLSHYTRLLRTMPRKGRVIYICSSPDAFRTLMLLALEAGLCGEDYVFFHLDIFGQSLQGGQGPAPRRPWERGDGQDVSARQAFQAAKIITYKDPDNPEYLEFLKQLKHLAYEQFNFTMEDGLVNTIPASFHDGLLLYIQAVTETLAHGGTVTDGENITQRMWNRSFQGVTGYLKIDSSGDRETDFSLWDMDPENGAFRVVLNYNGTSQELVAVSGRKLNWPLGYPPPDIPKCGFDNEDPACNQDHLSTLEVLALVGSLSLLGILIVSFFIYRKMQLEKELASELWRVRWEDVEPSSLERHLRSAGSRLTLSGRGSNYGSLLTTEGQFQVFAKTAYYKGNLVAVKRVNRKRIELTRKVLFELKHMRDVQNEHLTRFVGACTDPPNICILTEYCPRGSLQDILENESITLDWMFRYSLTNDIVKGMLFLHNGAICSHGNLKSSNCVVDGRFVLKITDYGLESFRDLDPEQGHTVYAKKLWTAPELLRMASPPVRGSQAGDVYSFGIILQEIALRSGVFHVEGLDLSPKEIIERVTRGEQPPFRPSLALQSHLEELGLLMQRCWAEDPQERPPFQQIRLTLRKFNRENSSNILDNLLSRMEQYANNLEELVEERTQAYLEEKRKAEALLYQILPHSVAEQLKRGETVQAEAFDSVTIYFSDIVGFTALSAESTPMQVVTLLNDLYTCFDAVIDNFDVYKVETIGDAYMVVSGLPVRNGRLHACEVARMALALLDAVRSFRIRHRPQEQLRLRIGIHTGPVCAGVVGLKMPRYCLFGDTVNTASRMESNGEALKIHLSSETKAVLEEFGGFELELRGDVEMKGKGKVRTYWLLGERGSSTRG
How it was run: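 Readout is cGMP-driven firefly luciferase luminescence in HEK293 cells carrying hNpr1 and a PDE5-domain GloSensor, read before and 20 min after 0.1 nM hNppA stimulation. Cells had 2% substrate reagent for 2 h and test compound for 30 min.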

[3] = biological target: Atrial natriuretic peptide receptor 2 (Homo sapiens) (UniProt P20594); assay: Natriuretic polypeptide receptor (hNpr2) antagonism - Pilot subtype selectivity assay (AID 1347050; calls by dose curve; also: potency is read from the fitted curve at half-maximal effect)
Sequence of Atrial natriuretic peptide receptor 2 (Homo sapiens) (P20594 whole entry, looked up): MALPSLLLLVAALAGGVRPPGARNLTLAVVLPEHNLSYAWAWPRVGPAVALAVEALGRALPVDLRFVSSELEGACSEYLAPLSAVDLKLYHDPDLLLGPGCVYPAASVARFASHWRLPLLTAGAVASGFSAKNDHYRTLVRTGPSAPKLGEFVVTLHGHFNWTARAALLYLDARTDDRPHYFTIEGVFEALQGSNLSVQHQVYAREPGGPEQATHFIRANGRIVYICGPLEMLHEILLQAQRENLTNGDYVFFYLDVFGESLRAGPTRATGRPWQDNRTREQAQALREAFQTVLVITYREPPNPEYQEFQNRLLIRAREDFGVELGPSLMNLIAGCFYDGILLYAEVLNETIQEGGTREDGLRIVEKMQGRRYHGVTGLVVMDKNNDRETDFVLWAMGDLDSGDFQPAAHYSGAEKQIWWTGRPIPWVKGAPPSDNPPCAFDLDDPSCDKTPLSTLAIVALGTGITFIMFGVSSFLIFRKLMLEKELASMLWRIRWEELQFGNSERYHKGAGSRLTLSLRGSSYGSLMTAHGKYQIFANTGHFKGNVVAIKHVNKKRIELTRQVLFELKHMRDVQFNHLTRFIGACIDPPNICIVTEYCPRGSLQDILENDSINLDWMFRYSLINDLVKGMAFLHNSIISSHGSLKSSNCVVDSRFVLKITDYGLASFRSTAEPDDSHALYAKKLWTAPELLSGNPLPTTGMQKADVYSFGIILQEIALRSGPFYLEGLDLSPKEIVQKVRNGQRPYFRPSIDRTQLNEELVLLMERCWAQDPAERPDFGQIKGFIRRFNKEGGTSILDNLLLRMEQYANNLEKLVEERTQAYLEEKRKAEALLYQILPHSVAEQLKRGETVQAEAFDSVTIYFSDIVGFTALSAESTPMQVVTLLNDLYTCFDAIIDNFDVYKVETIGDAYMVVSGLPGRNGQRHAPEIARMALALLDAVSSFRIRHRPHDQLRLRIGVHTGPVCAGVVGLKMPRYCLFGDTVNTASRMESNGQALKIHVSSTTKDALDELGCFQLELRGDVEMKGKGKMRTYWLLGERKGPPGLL
How it was run: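 Pilot selectivity screen against hNpr2: HEK293 cGMP-sensor cells are treated with LOPAC1280 compounds, then with hNppC peptide at 1 nM final. The cGMP-driven luminescence change over 20 min at room temperature is the read-out.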

[4] = NS1 protein of Zika virus - qHTS assay to identify small molecule inhibitors in human HEK 293 cells (AID 1347053);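 also: series mostly up to about 46 µM; plate controls were infected untreated cells for no effect and uninfected cells for full effect; nearly all actives have a fitted effect of over 55% in size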
How it was run: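 Following 20 h seeding, HEK 293 cells took compound, then 1 h later ZIKV MR766 (MOI = 0.5). Incubation ran 24 h at 37 C before TR-FRET detection of NS1; a drop in signal indicates inhibition.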

[5] = biological target: T1, Tyrosine-protein phosphatase non-receptor type substrate 1 (Homo sapiens) + Leukocyte surface antigen CD47 (Homo sapiens) (UniProt P78324+Q08722); assay: CD47-SIRPalpha protein protein interaction - LANCE assay qHTS validation (AID 1347057; active = well fitted curve in the direction sought with a large enough effect in the signal ratio, with a control signal flat, not every such curve was filed as active; the % refers to the signal ratio; also: series mostly up to about 38 µM; 0% is about no effect)
T1 sequence (P78324 whole entry, looked up): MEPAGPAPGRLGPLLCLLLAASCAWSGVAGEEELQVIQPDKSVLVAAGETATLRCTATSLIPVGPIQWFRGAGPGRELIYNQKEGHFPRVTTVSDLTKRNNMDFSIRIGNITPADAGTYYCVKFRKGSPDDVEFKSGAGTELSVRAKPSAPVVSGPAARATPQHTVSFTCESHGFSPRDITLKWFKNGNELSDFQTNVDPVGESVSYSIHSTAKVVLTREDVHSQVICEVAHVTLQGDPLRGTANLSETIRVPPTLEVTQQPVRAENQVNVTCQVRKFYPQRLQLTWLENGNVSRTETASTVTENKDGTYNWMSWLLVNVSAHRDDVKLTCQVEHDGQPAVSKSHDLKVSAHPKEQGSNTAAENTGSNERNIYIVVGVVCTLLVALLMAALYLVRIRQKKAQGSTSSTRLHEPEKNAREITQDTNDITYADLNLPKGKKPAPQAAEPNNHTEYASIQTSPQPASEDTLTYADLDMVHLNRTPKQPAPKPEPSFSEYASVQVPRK
T1 sequence (Q08722 whole entry, looked up): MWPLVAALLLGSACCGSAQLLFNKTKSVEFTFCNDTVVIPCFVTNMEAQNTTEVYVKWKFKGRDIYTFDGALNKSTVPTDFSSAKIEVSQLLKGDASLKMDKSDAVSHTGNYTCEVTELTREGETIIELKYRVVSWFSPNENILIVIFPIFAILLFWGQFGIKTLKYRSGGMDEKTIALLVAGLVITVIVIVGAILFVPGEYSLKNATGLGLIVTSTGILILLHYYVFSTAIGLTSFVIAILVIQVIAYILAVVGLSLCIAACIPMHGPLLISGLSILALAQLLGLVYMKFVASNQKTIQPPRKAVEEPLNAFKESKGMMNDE
How it was run: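 First, His-tagged CD47 and Eu-labelled anti-His antibody met the compound for 30 min; next, site-specifically biotinylated SIRPalpha was added for 30 min; finally streptavidin-APC was added before reading the TR-FRET ratio.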

[6] = biological target: T1, Tyrosine-protein phosphatase non-receptor type substrate 1 (Homo sapiens) + Leukocyte surface antigen CD47 (Homo sapiens); assay: CD47-SIRPalpha protein protein interaction - HTRF assay qHTS validation (AID 1347058; active = well fitted curve in the direction sought with a large enough effect in the signal ratio, not every such curve was filed as active; the % refers to the signal ratio;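 also: recombinant soluble extracellular CD47 with His tag and biotinylated SIRPalpha domains; series mostly up to about 38 µM; 0% is about no effect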)
How it was run: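 TR-FRET read (Ch1/Ch2 ratio) of soluble extracellular CD47 and Avi-biotinylated SIRPalpha domains in PBS pH 7.4 with 0.05% IGEPAL; 7-point compound titration. Sequential 30 min room-temperature steps; non-biotinylated SIRPalpha as control inhibitor.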

[7] = biological target: T1, Tyrosine-protein phosphatase non-receptor type substrate 1 (Homo sapiens) + Leukocyte surface antigen CD47 (Homo sapiens); assay: CD47-SIRPalpha protein protein interaction - Alpha assay qHTS validation (AID 1347059);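 also: bead proximity luminescence from CD47 binding SIRPalpha after compound preincubation with SIRPalpha; % is scaled to controls: 0 for no effect and ±100 for the full control effect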
How it was run: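 Binding is measured by AlphaScreen proximity: Ni-NTA acceptor beads capture His-CD47, streptavidin donor beads capture biotin-SIRPalpha. Each of three additions (SIRPalpha with compound, CD47, beads) incubates 30 min at room temperature protected from light.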

[8] = biological target: Parathyroid hormone/parathyroid hormone-related peptide receptor (Homo sapiens) (UniProt Q03431); assay: qHTS for PTHR1 Agonists: Optimization Screen against the NCGC LOPAC library (AID 1347079);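 also: GloSensor cAMP luminescence in HEK-293 GP2 cells expressing human PTHR1 with IBMX; 0% is about no effect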
Sequence of Parathyroid hormone/parathyroid hormone-related peptide receptor (Homo sapiens) (Q03431 whole entry, looked up): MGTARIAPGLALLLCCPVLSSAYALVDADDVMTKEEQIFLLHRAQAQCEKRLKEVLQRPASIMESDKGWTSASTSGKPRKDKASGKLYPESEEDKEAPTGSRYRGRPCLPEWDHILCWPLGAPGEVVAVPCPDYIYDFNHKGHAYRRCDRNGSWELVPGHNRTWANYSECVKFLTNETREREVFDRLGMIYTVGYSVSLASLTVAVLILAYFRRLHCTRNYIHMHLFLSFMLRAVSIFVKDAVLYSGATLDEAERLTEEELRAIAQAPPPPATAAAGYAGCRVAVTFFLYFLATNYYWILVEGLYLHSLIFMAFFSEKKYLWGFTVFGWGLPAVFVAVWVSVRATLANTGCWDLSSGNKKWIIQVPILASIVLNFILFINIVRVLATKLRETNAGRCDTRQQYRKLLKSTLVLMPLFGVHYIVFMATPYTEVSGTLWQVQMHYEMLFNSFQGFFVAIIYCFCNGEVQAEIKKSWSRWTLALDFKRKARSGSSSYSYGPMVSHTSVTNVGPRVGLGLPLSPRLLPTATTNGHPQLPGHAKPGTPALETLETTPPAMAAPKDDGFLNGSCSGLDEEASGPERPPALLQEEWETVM
How it was run: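 Compounds were tested across a qHTS titration. PTHR1-expressing GP2 cells report cAMP rises via GloSensor luminescence after 1 hr compound exposure at 37C with IBMX present.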

[9] = qHTS of pediatric cancer cell lines to identify multiple opportunities for drug repurposing: Primary screen for TC32 cells (AID 1347089); also: % is scaled to controls: 0 for no effect and ±100 for the full control effect; nearly all actives have a fitted effect of over 60% in size
How it was run: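 qHTS, TC32, 48 h drug treatment, CellTiter-Glo luminescence as a proxy for metabolically active cells; primary top concentration 46 µM (MIPE 11-pt, NPC 8-pt); confirmatory 11-pt.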

[10] = qHTS of pediatric cancer cell lines to identify multiple opportunities for drug repurposing: Primary screen for DAOY cells (AID 1347090);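 also: series mostly up to about 46 µM; plate controls were DMSO for no effect and bortezomib for full effect; nearly all actives have a fitted effect of over 55% in size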
How it was run: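 Cell viability, CellTiter-Glo luminescence; 500-1,000 cells/well, 8- or 11-point titration, 48 h compound exposure at 37 degrees C, 5% CO2. Controls: DMSO neutral, bortezomib 2.3 µM final as positive.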

C[C@H](CS)C(=O)N1CCC[C@H]1C(=O)O
inactive: Potency [1] | Potency [2] | Potency [3] | outcome [4] | outcome [5] | outcome [6] | Potency [7] | outcome [8] | Potency [9] | Potency [10]

Cc1nnc(SCC2=C(C(=O)O)N3C(=O)[C@@H](NC(=O)Cn4cnnn4)[C@H]3SC2)s1
inactive: Potency [1] | Potency [2] | Potency [3] | outcome [4] | outcome [5] | outcome [6] | Potency [7] | outcome [8] | Potency [9] | Potency [10]

CC(C)NCC(O)c1cc(O)cc(O)c1 (centres undefined)
inactive: Potency [1] | Potency [2] | Potency [3] | outcome [4] | outcome [5] | outcome [6] | Potency [7] | outcome [8] | Potency [9] | Potency [10]

FC(F)(F)c1ccccc1-n1ccnc1
inactive: Potency [1] | Potency [2] | Potency [3] | outcome [4] | outcome [5] | outcome [6] | Potency [7] | outcome [8] | Potency [9] | Potency [10]

COc1ccc2c(c1OC)C(=O)O[C@@H]2[C@H]1c2c(cc3c(c2OC)OCO3)CCN1C
active: Potency [3] 16.5 µM
inactive: Potency [1] | Potency [2] | outcome [4] | outcome [5] | outcome [6] | Potency [7] | outcome [8] | Potency [9] | Potency [10]

C=CCc1ccccc1OCC(O)CNC(C)C (centres undefined)
inactive: Potency [1] | Potency [2] | Potency [3] | outcome [4] | outcome [5] | outcome [6] | Potency [7] | outcome [8] | Potency [9] | Potency [10]

C[N+](C)(C)CCOC(=O)CCC(=O)OCC[N+](C)(C)C
inactive: Potency [1] | Potency [2] | Potency [3] | outcome [4] | outcome [5] | outcome [6] | Potency [7] | outcome [8] | Potency [9] | Potency [10]

CCn1cc(C(=O)O)c(=O)c2cc3c(cc21)OCO3
inactive: Potency [1] | Potency [2] | Potency [3] | outcome [4] | outcome [5] | outcome [6] | Potency [7] | outcome [8] | Potency [9] | Potency [10]

COc1cc(C(=O)OCCCN2CCCN(CCCOC(=O)c3cc(OC)c(OC)c(OC)c3)CC2)cc(OC)c1OC
inactive: Potency [1] | Potency [2] | Potency [3] | outcome [4] | outcome [5] | outcome [6] | Potency [7] | outcome [8] | Potency [9] | Potency [10]

CN(C)CCN(Cc1cccs1)c1ccccn1
inactive: Potency [1] | Potency [2] | Potency [3] | outcome [4] | outcome [5] | outcome [6] | Potency [7] | outcome [8] | Potency [9] | Potency [10]

C(=C\c1ccccc1)/CN1CCN(C(c2ccccc2)c2ccccc2)CC1
inactive: Potency [1] | Potency [2] | Potency [3] | outcome [4] | outcome [5] | outcome [6] | Potency [7] | outcome [8] | Potency [9]

CC(C(=O)O)c1ccc(CC2CCCC2=O)cc1 (centres undefined)
inactive: Potency [1] | Potency [2] | Potency [3] | outcome [4] | outcome [5] | outcome [6] | Potency [7] | outcome [8] | Potency [9] | Potency [10]

CN/C(=C\[N+](=O)[O-])NCCSCc1ccc(CN(C)C)o1
inactive: Potency [1] | Potency [2] | Potency [3] | outcome [4] | outcome [5] | outcome [6] | Potency [7] | outcome [8] | Potency [9] | Potency [10]

NCCCNCCSP(=O)(O)O
inactive: Potency [1] | Potency [2] | Potency [3] | outcome [4] | outcome [5] | outcome [6] | Potency [7] | outcome [8] | activity change, negative = cytotoxic [9] 10.8% [at 9.17 µM] | activity change, negative = cytotoxic [10] 0.0744% [at 9.22 µM]

NC(=O)c1ncn([C@@H]2O[C@H](CO)[C@@H](O)[C@H]2O)c1O
inactive: Potency [1] | Potency [2] | Potency [3] | outcome [4] | outcome [5] | outcome [6] | Potency [7] | outcome [8] | Potency [9] | Potency [10]

CN(C)CCOC(=O)COc1ccc(Cl)cc1
inactive: Potency [1] | Potency [2] | Potency [3] | outcome [4] | outcome [5] | outcome [6] | Potency [7] | outcome [8] | Potency [9] | Potency [10]

N[C@@H](COP(=O)(O)O)C(=O)O
inactive: Potency [1] | Potency [2] | Potency [3] | outcome [4] | outcome [5] | outcome [6] | Potency [7] | outcome [8] | Potency [9] | Potency [10]

COc1cc(Cc2cnc(N)nc2N)cc(OC)c1OC
inactive: Potency [1] | Potency [2] | Potency [3] | outcome [4] | outcome [5] | outcome [6] | Potency [7] | outcome [8] | Potency [9] | Potency [10]

CN(C)C(=O)Oc1ccc[n+](C)c1
inactive: Potency [1] | Potency [2] | Potency [3] | outcome [4] | outcome [5] | outcome [6] | Potency [7] | outcome [8] | Potency [9] | Potency [10]

CCn1ccnc1CC1COc2ccccc2O1 (centres undefined)
inactive: Potency [1] | Potency [2] | Potency [3] | outcome [4] | outcome [5] | outcome [6] | Potency [7] | outcome [8] | Potency [9] | Potency [10]

CCOC(=O)c1cnc2c(cnn2CC)c1NN=C(C)C
inactive: Potency [1] | Potency [2] | Potency [3] | outcome [4] | outcome [5] | outcome [6] | Potency [7] | outcome [8] | Potency [9] | Potency [10]

CN(C)C/C=C(/c1ccc(Br)cc1)c1cccnc1
inactive: Potency [1] | Potency [2] | Potency [3] | outcome [4] | outcome [5] | outcome [6] | Potency [7] | outcome [8] | Potency [9] | Potency [10]

— PubChem BioAssay (NCATS)
